Experimental data: PubChem BioAssay (Tox21)
Where “and” joins values, the source holds several entries; their conditions need not be identical. Equal values may be shown once. Records with an inconclusive call do not appear. Entries that show only a call come without a potency. Unmarked numbers belong to inactive results. Calls of active or inactive are those of the source. The call rests on the fitted dose curve; in most records, active means well fitted cell-killing curve with a large enough effect in the repeat runs; inconclusive means weak or mixed curves, or effect the other way; inactive means flat fitted curve, though single readings scatter.

Legend:
[1] = cAMP Responsive Elements (CRE) small molecule antagonists, cell-based qHTS assay: qHTS cell viability counter screen (AID 2060913); further: nearly all actives have a fitted effect of over 40% in size
How it was run: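 HEK293T CRE-bla, 2,000 cells/well, 18 h preincubation; cpd in DMSO + NKH477 0.25 uM final, 3 h 37 C/5% CO2; LiveBLAzer 2 h RT, then CellTiter-Glo 30 min RT, luminescence.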

[2] = cAMP Responsive Elements (CRE) small molecule agonists, cell-based qHTS assay: qHTS cell viability counter screen (AID 2060914);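 further: viability read after 3 h of compound exposure; nearly all actives have a fitted effect of over 50% in size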
How it was run: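 CRE-bla HEK293T cells in 10% dialyzed FBS medium were exposed to compounds for 3 h at 37C after 18 h plating. CellTiter-Glo was then added in the same wells, and luminescence was read after 30 min at room temperature.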
Potency means the concentration at half of the fitted maximal effect.

| SMILES | Potency [1] | Potency [2] | viability change, negative = cytotoxic [1] | activity change, negative = cytotoxicity [2] |
| --- | --- | --- | --- | --- |
| [Cl][Sb]([Cl])[Cl] | inactive | inactive |  |  |
| O=P(O)(O)CCCl | inactive | inactive |  |  |
| CCOc1cc(C=O)ccc1O | inactive | inactive |  |  |
| CCN(CC)C(=O)Cl | inactive | inactive |  |  |
| CCOC(=O)C(SP(=S)(OC)OC)c1ccccc1 (stereo not given) | inactive | inactive |  |  |
| CCCCN(CC)C(=O)SCCC | inactive | inactive |  |  |
| Clc1ccc(Cl)c(Cl)c1 | inactive | inactive |  |  |
| CCc1ccc(C(=O)NN(C(=O)c2cc(C)cc(C)c2)C(C)(C)C)cc1 | inactive | inactive |  |  |
| O=C(NCNC(=O)NC1C(=O)NC(=O)N1CO)NC1C(=O)NC(=O)N1CO (stereo not given) | inactive | inactive |  |  |
| Oc1ccc(I)cc1 | inactive | inactive |  |  |
| CCCC1CCCCN1 (stereo not given) | inactive | inactive |  |  |
| Cl/C=C/Cl | inactive | inactive |  |  |
| CCNc1nc(Cl)nc(NCC)n1 | inactive | inactive |  |  |
| NNCCO | inactive | inactive |  |  |
| Clc1nc(Cl)nc(Nc2ccccc2Cl)n1 | inactive | inactive |  |  |
| CC(Cl)CCl (stereo not given) | inactive | inactive |  |  |
| CC[n+]1c(-c2ccccc2)c2cc(N)ccc2c2ccc(N)cc21 | inactive | inactive |  |  |
| CCC(C)(C)c1ccc(O)cc1 | inactive | inactive |  |  |
| CC(C)N(C(=O)COc1nnc(C(F)(F)F)s1)c1ccc(F)cc1 | inactive | inactive |  |  |
| CN1C(=O)CN=C(c2ccccc2)c2cc(Cl)ccc21 | inactive | inactive |  |  |

| SMILES | Potency [1] | Potency [2] | viability change, negative = cytotoxic [1] | activity change, negative = cytotoxicity [2] |
| --- | --- | --- | --- | --- |
| O=C(O)c1nn(Cc2ccc(Cl)cc2Cl)c2ccccc12 | inactive | inactive |  |  |
| BrCC(Br)C1CCC(Br)C(Br)C1 (stereo not given) | inactive | inactive |  |  |
| CCC(C)c1ccc(O)cc1 (stereo not given) | inactive | inactive |  |  |
| CCC(C)(C)O | inactive | inactive |  |  |
| CCCCC/C=C\C/C=C\C/C=C\C/C=C\CCCC(=O)NCC(=O)O | inactive | inactive |  |  |
| CCNc1nc(Cl)nc(NC(C)(C)C)n1 | inactive | inactive |  |  |
| COP(=O)(OC)OC | inactive | inactive |  |  |
| CCOC(=O)C(Cl)Cc1cc(-n2nc(C)n(C(F)F)c2=O)c(F)cc1Cl (stereo not given) | inactive | inactive |  |  |
| C[C@H](N)C(=O)c1ccccc1 | inactive | inactive |  |  |
| C#CC1(O)CCCCC1 | inactive | inactive |  |  |
| CCCCc1c(C)nc(NCC)nc1OS(=O)(=O)N(C)C | inactive | inactive |  |  |
| N#CCCC(Br)(C#N)CBr (stereo not given) | inactive | inactive |  |  |
| C=CCc1ccccc1O | inactive | inactive |  |  |
| CC(C)CCCCCCCOC(=O)c1ccccc1C(=O)OCCCCCCCC(C)C | inactive | inactive |  |  |
| O=C(Cl)c1ccccc1F | inactive | inactive |  |  |
| CCNc1nc(NC(C)C)nc(OC)n1 | inactive | inactive |  |  |
| CC(C)(N)Cc1ccc(Cl)cc1 | inactive | inactive |  |  |
| COP(=S)(NC(C)C)Oc1ccc(C)cc1[N+](=O)[O-] (stereo not given) | inactive | inactive |  |  |
| C=CCOC(C)=O | inactive | inactive |  |  |
| COc1cc(Cl)c(OC)cc1Cl | inactive | inactive |  |  |

| SMILES | Potency [1] | Potency [2] | viability change, negative = cytotoxic [1] | activity change, negative = cytotoxicity [2] |
| --- | --- | --- | --- | --- |
| CNC(=O)Oc1ccc(N(C)C)c(C)c1 | inactive | inactive |  |  |
| O=[N+]([O-])c1cccc(O)c1 | inactive | inactive |  |  |
| O=C(O)c1ccccc1O | inactive | inactive |  |  |
| CCCCCCCCOC(=O)c1ccc(C(=O)OCCCCCCCC)c(C(=O)OCCCCCCCC)c1 | inactive | inactive |  |  |
| O=C(O)C1C(C(=O)O)C2(Cl)C(Cl)=C(Cl)C1(Cl)C2(Cl)Cl (stereo not given) | inactive | inactive |  |  |
| COCC(C)N(C(=O)CCl)c1c(C)csc1C (stereo not given) | inactive | inactive |  |  |
| O=C1c2ccccc2C(=O)c2ccccc21 |  |  | 7.37% [at 18.9 µM] | 0.739% [at 18.9 µM] |
| CC(C)(c1ccc(OCC2CO2)cc1)c1ccc(OCC2CO2)cc1 (stereo not given) | inactive | inactive |  |  |
| CC(C)NCC(O)c1ccc(N)c(C#N)c1 (stereo not given) | inactive | inactive |  |  |
| Oc1ccc(Cl)c(Cl)c1Cl | inactive | inactive |  |  |
| CC(C)(C)NCC(O)c1cc(Cl)c(N)c(Cl)c1 (stereo not given) | inactive | inactive |  |  |
| CN(C)C(=S)SSC(=S)N(C)C | 12 µM (active) and 9.69 µM (active) and 7.5 µM (active) | 12 µM (active) and 27.3 µM (active) and 16.8 µM (active) |  |  |
| ClC1=C(Cl)[C@]2(Cl)[C@H]3[C@H]([C@H]4C=C[C@H]3C4)[C@@]1(Cl)C2(Cl)Cl | inactive | inactive |  |  |
| O=[Se]=O | 30.4 µM (active) | 17.1 µM (active) |  |  |
| CCN(C)N=O | inactive | inactive |  |  |
| CC(C)C(=O)OCC(C)(C)C(OC(=O)C(C)C)C(C)C (stereo not given) | inactive | inactive |  |  |
| CCOC(C(=O)OCCN(C)C)(c1ccccc1)c1ccccc1 | inactive | inactive |  |  |
| CN1C2CCC(C)(C)C1CC(OC(=O)C(O)(c1cccs1)c1cccs1)C2 (stereo not given) | inactive | inactive |  |  |
| CCCCOP(=O)(CCCC)OCCCC | inactive | inactive |  |  |
| CN(C)C(=O)Cl | inactive | inactive |  |  |
